Cytotoxicity data for 98 compounds are collected here from PubChem BioAssay AID430 (Sanford-Burnham Center for Chemical Genomics, 2006).

The whole screen tested about 63,000 compounds, of which about 1,100 (1.7%) were called active. No stated cut-off is given here; in the data, active means cytotoxicity above about 50%; inactive means the rest. Only a selection was taken, and actives are over-represented in it overall. Entries with a potency or affinity are not part of this list.

A short description of this assay: HPDE-C7 pancreatic duct cell viability loss – fluorescence, HTS (AID 430).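 Further: cells exposed to compound for 48 hours before viability readout; 0% = vehicle and 100% = reference cytotoxic drug.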 The note with it: HPDE-C7 pancreatic duct cells viability, at 10 µM, active compounds read high.
`O=C(c1ccccc1)N1CCCCC(Sc2nnnn2-c2ccccc2)C1=O` (stereo not drawn): the cytotoxicity is -6.2% (inactive).
For `CCc1ccc2c(CN3CCc4ccccc43)cc(=O)oc2c1`, the cytotoxicity is -5.4% (inactive).
With `C=CCn1c(NC(=O)c2ccccc2)c(C#N)c2nc3ccccc3nc21`, the cytotoxicity is 45.1% (inactive).
As to `CSc1ccccc1NC(=O)c1cnc2scc(C)n2c1=O`, the cytotoxicity is -4.8% (inactive).
The same measure for `COc1ccc(C(CC(=O)O)NC(=O)COc2ccccc2)cc1OC` (stereo not drawn): -11.8% (inactive).
In the case of `COc1cccc(C2=CC(c3ccc(N(C)C)cc3)n3ncnc3N2)c1` (stereo not drawn), the cytotoxicity was -4.9% (inactive).
The result for `COCCNC(=O)C(c1ccc(Cl)cc1)N(C(=O)CCC(=O)Nc1ccccn1)C1CCCC1` (stereo not drawn) reads -1.7% (inactive); that for `COC(=O)c1oc2ccc(Br)cc2c1-n1cccc1`, 1.1% (inactive); that for `CN1CC2=Cc3ccccc3OC23Oc2ccccc2C=C3C1`, 58.3% (active).
Consider `Cc1ccc(CN2CCN(C(=O)C3CCCO3)CC2)cc1` (stereo not drawn), for which the cytotoxicity was -27.2% (inactive).
Consider `COC(=O)C1=C(C)N(c2cccc(Cl)c2)C(=O)C1`, for which the cytotoxicity was -4.9% (inactive).
The result for `COc1ccc(CCn2nnnc2C(CC(C)C)N2CCC(C(N)=O)CC2)cc1OC` (stereo not drawn) reads -10.9% (inactive); that for `c1ccc2c(c1)Cn1nnnc1-2`, 1.3% (inactive); that for `Cc1nc(N2CCN(C(=O)c3ccco3)CC2)c2c3c(sc2n1)CCC3`, 8.5% (inactive).
The same measure for `COc1ccc(Cl)cc1NC(=O)Cn1c(=O)n2nc(C)nc2c2ccccc21`: 7.2% (inactive); for `O=C(Cc1ccc(-c2ccccc2)cc1)NCCN1CCOCC1`: -11.8% (inactive).
The same measure for `COc1cccc(NC(=O)CNC(=O)c2ccc(F)cc2)c1`: -1% (inactive); for `CCOC(=O)c1ccc(NC(=O)CN2CCN(c3ccccc3)CC2)cc1`: 6% (inactive).
As to `O=C(NC1CCc2ccccc21)C1CCN(S(=O)(=O)c2ccc(-n3cnnn3)cc2)CC1` (stereo not drawn), the cytotoxicity is -11% (inactive).
The same measure for `O=C(c1ccco1)N1CCN(C(=O)c2cccc3c2C(=O)N(C2CCCCC2)C3)CC1`: -10% (inactive).
The same measure for `COc1ccc(CCNC(=O)C2CCCN(S(=O)(=O)c3cccc4nonc34)C2)cc1OC` (stereo not drawn): -21.9% (inactive).
With `CCCn1c(=O)c(C(=O)Nc2ccncc2)c(O)c2ccccc21`, the cytotoxicity was 31.4% (inactive).
`COc1ccc(CNC(=O)C2CCCN2S(=O)(=O)c2ccccc2)cc1` (stereo not drawn): the cytotoxicity was -10.6% (inactive).
The same measure for `O=C(CSCc1cccc(Br)c1)N1CCOCC1`: -8.7% (inactive).
Consider `CCOC(=O)c1ccccc1NC(=O)CN1CCC(n2nnc3cc(F)ccc32)CC1`, for which the cytotoxicity is 13.5% (inactive).
In the case of `CCCOc1ccc(C(=O)NCc2cccnc2)cc1`, the cytotoxicity is -13.2% (inactive).
The result for `NS(=O)(=O)c1ccc(S(=O)(=O)N(Cc2ccccc2F)CC2CCCO2)cc1` (stereo not drawn) reads -0.3% (inactive); that for `O=C(O)c1ccccc1-c1ccccc1C(=O)NCc1ccco1`, 0.7% (inactive); that for `O=C(c1cc2nc(-c3ccco3)cc(C(F)(F)F)n2n1)N1CCN(c2ccccc2)CC1`, -3% (inactive).
`CC1=NC(Nc2nc(C)c3ccccc3n2)=NC(C)(C)C1`: the cytotoxicity was 1.1% (inactive).
As for `Cc1nc2ccc(C(=O)c3ccccc3)cc2[nH]1`, the cytotoxicity is -13.6% (inactive).
The result for `COc1ccc(CNC(=O)CSc2nnc(-c3ccc(NC(C)=O)cc3)n2C)cc1` reads -3.1% (inactive); that for `CC(=Nc1ccccc1)Nc1ccccc1`, -13.5% (inactive); that for `Cc1ccc2cccc(S(=O)(=O)N3CCN(c4cccc(Cl)c4)CC3)c2n1`, 7% (inactive).
The same measure for `Fc1ccc(Br)cc1C1C=C(c2ccc(Br)s2)Nc2ncnn21` (stereo not drawn): 55% (active); for `O=C(Nc1nc2ccccc2n1CCN1CCCC1)c1ccc(Cl)cc1`: 59.6% (active).
As for `N#CC1=C(N)NC(SCC(=O)O)=C(C#N)C12CCCC2`, the cytotoxicity is 4.9% (inactive).
The same measure for `Cc1cc(=O)[nH]c2ccccc12`: -2.8% (inactive); for `O=C1c2ccccc2-c2onc3ccc(NCCCn4ccnc4)c1c23`: 20.3% (inactive); for `Cc1nnc(SCc2ccc(F)cc2)s1`: 105% (active).
Turning to `CCOC(=O)N1CCC(NC(=O)CC(NS(=O)(=O)c2ccc(Cl)cc2)c2ccco2)CC1` (stereo not drawn), the cytotoxicity was -6.1% (inactive).
The result for `O=C(NCCOC(=O)c1ccc(Cl)c(S(=O)(=O)N2CCCCC2)c1)c1ccncc1` reads -9.8% (inactive); that for `CCOc1ccccc1NC(=O)CN(c1ccc(OC)cc1)S(=O)(=O)c1c(C)noc1C`, 66.8% (active); that for `Cc1ccc(Nc2oc(C)nc2C#N)cc1`, 2.5% (inactive).
Consider `CNC(=O)C1CC(=O)N(Cc2ccc3c(c2)OCO3)C(=Nc2ccc(F)cc2)S1` (stereo not drawn), for which the cytotoxicity is 3.4% (inactive).
Consider `COc1cc2cc3c(N)c(C(=O)NCc4ccco4)sc3nc2cc1OC`, for which the cytotoxicity was 31.5% (inactive).
For the compound `COc1ccc(C)cc1NS(=O)(=O)c1ccc(NS(=O)(=O)c2ccc(NC(C)=O)cc2)cc1`, the cytotoxicity is -5.6% (inactive).
For `Oc1ccccc1-c1nc(NCc2ccco2)c2ccccc2n1`, the cytotoxicity is 0.8% (inactive).
The same measure for `CC(=O)Nc1ccc(C)cc1NC(C)=O`: -3.9% (inactive); for `Cc1nc(NC(=O)CSc2nc3cccnc3n2C2CCCCC2)sc1C`: 9.2% (inactive); for `COCCNC(=O)C(c1ccccc1C)N(CCOC)C(=O)Cn1nnc2ccccc21` (stereo not drawn): 4.3% (inactive).
For `COc1ccc(CNC(=O)C(C#N)c2nc3ccccc3nc2N2CCCC2)cc1` (stereo not drawn), the cytotoxicity is -15.8% (inactive).
With `Fc1ccc(OCc2nc(-c3ccc(Br)o3)no2)c(F)c1`, the cytotoxicity is 6.5% (inactive).
Turning to `CC1(C)CC(=O)c2cnn(-c3nc4ccccc4[nH]3)c2C1`, the cytotoxicity was -0.3% (inactive).
The result for `CCOC(=O)Nc1ccc(S(=O)(=O)Nn2cnnc2)cc1` reads -3.3% (inactive); that for `Cc1cc(NC(=O)CCc2ccc(C)o2)no1`, -11.8% (inactive).
Turning to `CO[C@H]1C[C@@H]2CC[C@@H](C)[C@@](O)(O2)C(=O)C(=O)N2CCCC[C@H]2C(=O)O[C@H]([C@H](C)C[C@@H]2CC[C@@H](O)[C@H](OC)C2)CC(=O)[C@H](C)C=C(C)[C@@H](O)[C@@H](OC)C(=O)[C@H](C)C[C@H](C)C=CC=CC=C1C`, the cytotoxicity was 81.1% (active).
The same measure for `N#CC1=C(SCC(=O)NC2CC2)NC(=O)C(C#N)C12CCCCC2` (stereo not drawn): -13.2% (inactive); for `CCOC(=O)N1CCN(C(=O)C2CCC(C(=O)N3CCN(C(=O)OCC)CC3)CC2)CC1` (stereo not drawn): -3.2% (inactive); for `Cc1nc(C)c(C(=O)C2=C(O)C(=O)N(CCN3CCOCC3)C2c2cccnc2)s1` (stereo not drawn): -12.6% (inactive).
As for `Cc1ccccc1Cc1c(C)nc2c(C(=O)N3CCN(Cc4ccc5c(c4)OCO5)CC3)cnn2c1C`, the cytotoxicity was -6.7% (inactive).
`O=C(CN1C(=O)CSc2ccccc21)NCCC1=CCCCC1`: the cytotoxicity is -11% (inactive).
The same measure for `O=C(c1ccncc1)N1CCN(C(=O)c2cccs2)CC1`: -5.3% (inactive).
The result for `O=C(O)CCc1ccc(-c2cccs2)n1NC(=O)c1ccc(Cl)cc1` reads 0.6% (inactive).
The same measure for `O=C(Nc1ccc(F)cc1)C1CCCN(S(=O)(=O)c2cccc3cccnc23)C1` (stereo not drawn): -10.4% (inactive).
Take `CCC(C)[C@@H](NC(=O)OC(C)(C)C)c1nnc(S(=O)(=O)Cc2cccc(C)c2)o1` (stereo partly drawn): the cytotoxicity was 5.7% (inactive).
As to `O=C(Cn1cccc1)Nc1ccc(OC(F)(F)F)cc1`, the cytotoxicity was -1.8% (inactive).
With `COC(=O)c1ccc(OC(=O)c2ccc(OC)c(OC)c2)c(OC)c1`, the cytotoxicity is 4.3% (inactive).
Consider `COc1ccc(C(C#N)N2CCCCC2)cc1OC` (stereo not drawn), for which the cytotoxicity was -1.7% (inactive).
The result for `CC(C)C[C@H](N)c1nnc(S(=O)(=O)Cc2cccc(F)c2)o1` reads 19% (inactive); that for `O=c1[nH]c2ccccc2n1CCCN1CCN(C(c2ccccc2)c2ccccc2)CC1`, -7.2% (inactive); that for `CN1CCN(C(=O)c2cccc(S(=O)(=O)N3CCCCC3)c2)CC1`, -2.6% (inactive).
The same measure for `CCCCOCCCNC(=O)Cc1cccs1`: -16.7% (inactive); for `CCCC(=O)Nc1ccc(Cl)c(NC(=O)c2ccco2)c1`: -1.6% (inactive); for `S=C1SCN(Cc2ccccn2)CN1Cc1ccco1`: 64.7% (active).
The same measure for `CCn1ncc(C2=NOC(C(=O)Nc3c(C)nn(Cc4ccc(F)cc4)c3C)C2)c1C` (stereo not drawn): 25.1% (inactive); for `CCN1C(=O)c2ccccc2S(=O)(=O)c2ccc(C(=O)NCc3cccnc3)cc21`: -0.2% (inactive); for `Cc1noc(C)c1CSc1nc2ccccc2nc1NS(=O)(=O)c1ccc(Cl)cc1`: 81.1% (active).
For `O=C(Oc1cc2oc(=O)c3c(c2cc1Cl)CCCC3)c1ccco1`, the cytotoxicity is -3.8% (inactive).
The same measure for `C=CS(=O)(=O)c1ccc(Oc2ccc(S(=O)(=O)C=C)cc2)cc1`: 93.9% (active).
In the case of `CCC1Sc2ccccc2N(CC(=O)NCCC(C)C)C1=O` (stereo not drawn), the cytotoxicity is -14.5% (inactive).
The same measure for `CCc1cc(C(=O)Cc2nc3ccccc3[nH]2)c(O)cc1O`: 9.1% (inactive).
The same measure for `O=C(OC1CCCCC1)c1ccc(NC(=O)c2ccco2)cc1`: 58.1% (active); for `COC(=O)C1=C(C)NC(=O)CC1c1ccc(C(=O)OC)cc1` (stereo not drawn): 5.9% (inactive); for `O=C(Nc1ccccc1N1CCCC1)c1ccco1`: 3.9% (inactive).
For the compound `N#Cc1ccsc1NC(=O)CSc1ncn[nH]1`, the cytotoxicity is -0.1% (inactive).
The result for `CC(C)(C)n1nnnc1C(c1cccs1)N(Cc1ccccc1)Cc1ccco1` (stereo not drawn) reads -4.3% (inactive); that for `O=S(=O)(c1ccccc1)N1CCN(C2CCN(Cc3ccccc3)CC2)CC1`, 22.9% (inactive); that for `CCOc1ccc(CCNC(=O)CCN2C(=O)COc3ccccc32)cc1OCC`, -19.6% (inactive).
Take `CCOc1ccccc1C1CC(=O)NC2=C1C(=O)CCC2` (stereo not drawn): the cytotoxicity is 30.3% (inactive).
Regarding `CSc1nnc2n(-c3ccccc3)c(=O)c3c4c(sc3n12)CCC4`, the cytotoxicity was 11.5% (inactive).
As to `Cc1ccc2cc3cc(C(=O)N4CCN(C(=O)c5ccco5)CC4)sc3nc2c1`, the cytotoxicity is -0.9% (inactive).
For the compound `Cc1cc(C(=O)NCc2ccccc2)c(=O)[nH]c1C`, the cytotoxicity is -2.3% (inactive).
The same measure for `CCc1nc(N2CCN(C(=O)c3ccccc3)CC2)c(C#N)c2c1COC(C)(C)C2`: -1% (inactive); for `CCOc1ccc(NC(=O)c2ccccc2NC(=O)CN2CCN(C(C)=O)CC2)cc1`: -0.6% (inactive); for `Cc1ccc(C)c(S(=O)(=O)C(C#N)c2nc3ccccc3nc2N2CC(C)OC(C)C2)c1` (stereo not drawn): 48.7% (inactive).
The same measure for `c1ccc(CCc2nc(-c3cccnc3)no2)cc1`: -9.2% (inactive).
The result for `O=S(=O)(Nc1cccnc1)c1ccc2c(c1)OCCO2` reads -9.7% (inactive).
